Screening results from PubChem BioAssay.
An excerpt weighted towards active compounds, which were near 2.8% of everything screened.
PAX8 reporter: inhibitors of PAX8-driven TPO luciferase reporter, primary screen, RMG-I cells, single concentration. SteadyGlo, 24 h. inhibition, % at 12.6 µM. hit rate 1.2% among 360,000;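 active = mean replicate inhibition at least 60% with every replicate also reaching 60%; inconclusive = only one of the two criteria is met; inactive = mean below 60% and not all replicates reaching 60%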;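 note: luciferase light reporting Pax8 driven TPO promoter activity; plate controls were median of neutral control wells for no effect and mitoxantrone controls for full effect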
LGR2 inh: inhibitors of bursicon-induced LGR2 CRE-luciferase signal, primary screen, cell-based, HEK293, CRE-luciferase reporter, bursicon stimulation; bursicon-stimulated, 4 h; inhibition, % at 9.99 µM; hit rate 0.35% among 380,000;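 active = drop in luminescence signal, shown as inhibition above about 50% in the replicate tests, limit read from the data, passing the limit was not always enough; inconclusive = probably only some replicates passing the limit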;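 note: agonist challenge used bursicon conditioned medium at about half maximal strength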
EWS-Fli block: EWS/Fli-driven NR0B1 reporter inhibitors, primary screen, A673 cells, NR0B1 luciferase, luminescence, MLPCN library. viability-normalised. inhibition, % at 12.6 µM. hit rate 0.67% among 350,000. AID 651661, 2012;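 active = mean inhibition of at least 50% after viability correction, with every replicate also passing that limit; inconclusive = mean reaches 50% but only one of two replicates passes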;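 note: firefly luciferase signal divided by Alamar Blue viability fluorescence both relative to DMSO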
TWEAK-Fn14 inh: inhibitors of TWEAK-Fn14 signaling, primary screen, luciferase reporter cells, uHTS. TWEAK-stimulated Fn14 reporter cells, luciferase luminescence, 8 h. inhibition, % at 10 µM. hit rate 2% among 360,000. AID 1159606, 2016; in the data active = inhibition above about 50%
TROY signal inh: inhibitors of TROY-driven NF-kB signaling, primary screen, Q293 LMP1-TROYcd cells, NF-kB luciferase, uHTS; hit rate 0.98% among 360,000; inhibition, % at 10 µM; AID 1347056, 2019; Q293 LMP1-TROYcd NF-kB luciferase reporter, 4 h;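 active = compounds whose plate-normalised and pattern-corrected inhibition of the luciferase reporter signal at the single screening dose is 50% or more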
* marks the source's active call; other numbers are inactive results; ? = inconclusive; · = not tested or not shown; ! = not active in a repeat.

SMILES | PAX8 reporter | LGR2 inh | EWS-Fli block | TWEAK-Fn14 inh | TROY signal inh
C[C@H](CO)N1C[C@H](C)[C@H](CN(C)C(=O)c2ccccc2)OCCCC[C@H](C)Oc2ccc(NC(=O)Nc3ccc(C(F)(F)F)cc3)cc2C1=O | 104.1* | 41.4 | -6.8 | · | ·
CCCCC(=O)NC(c1ccc(OC)cc1)c1ccc2cccnc2c1O (configuration not stated) | 70.9* | 10.8 | 11.3 | 0.1 | -0.3
CCOc1ccc(-c2ccc(SCC(=O)Nc3nnc(CC)s3)nn2)cc1 | -66.1 | 2.4 | -14.3 | 12.2 | -54.8
COC(=O)[C@]12CCCCC=C1N(CCC1=CCCCC1)C(=O)[C@H](CC(=O)N1CCN(C(=O)c3ccco3)CC1)C2 | 79.0* | -8.4 | 2.8 | 11.7 | 4.1
COc1ccc([Si](C)(C)[C@@H]2[C@@H](CCO)O[C@]3(C(=O)N(Cc4cccc(NC(C)=O)c4)c4ccccc43)[C@H]2C)cc1 | 103.5* | · | 20.9 | · | ·
N#CC(C#N)=C(Nc1ccc(F)cc1)SCc1cccc(F)c1 | 77.3* | 52.6* | · | 49.0 | 53.1*
CC1(C)CC(=O)C2=C(C1)NC1=C(C(=O)c3ccccc31)C2c1cccnc1 (configuration not stated) | 3.0 | -26.7 | 8.2 | 3.4 | 14.9
C[C@@H]1CN([C@@H](C)CO)C(=O)c2cccc(NC(=O)Nc3ccc(C(F)(F)F)cc3)c2O[C@@H]1CN(C)CC1CCCCC1 | · | · | 60.6* | · | ·
COc1ccc(S(=O)(=O)Nc2ccc3c(c2)CC(=O)N([C@@H](C)CO)C[C@H](C)[C@H](CN(C)S(=O)(=O)c2ccccc2)O3)cc1 | -2.1 | -1.2 | 6.4 | · | ·
CCOC(=O)c1nn(-c2c(C)n(C)n(-c3ccccc3)c2=O)cc1O | · | · | · | 61.5* | ·
CC(=O)Nc1ccc2c(c1)OCCO2 | · | 2.9 | · | 6.0 | 7.5
COC(=O)C1=C(C)N(c2cc(C)cc(C)c2)/C(=C/c2ccco2)C1=O | 10.0 | -9.9 | 7.8 | 31.4 | 28.1
O=C([C@H]1[C@H](CO)[C@H]2Cn3c(cccc3=O)[C@H]2N1C(=O)CC1CC1)N1CCc2ccccc2C1 | -17.2 | -11.7 | -1.2 | · | ·
O=C(C[C@H]1C[C@H]2c3cc(NC(=O)c4cccnc4)ccc3O[C@H]2[C@H](CO)O1)NC1CCCC1 | · | -10.4 | -2.4 | · | ·
CCOc1ccc(-c2ccc(SC)nn2)cc1 | 75.0* | 99.1* | 79.0* | -15.0 | 75.2*
Cc1cc(NC(=O)c2ccc3c(c2)OCCO3)no1 | · | · | · | 77.3* | 39.6
CCCNC(=O)C[C@H]1CC[C@@H]2[C@H](COC[C@@H](O)CN2C(=O)C2CCOCC2)O1 | -8.4 | 7.9 | 5.2 | · | ·
COc1ccc(S(=O)(=O)Nc2ccc3c(c2)C(=O)N([C@@H](C)CO)C[C@@H](C)[C@@H](CN(C)Cc2ccccc2)OCCCC[C@H](C)O3)cc1 | 2.0 | 16.8 | 8.6 | · | ·
O=C(C1CC1)N1C[C@@H]2N[C@H](C1)C2c1ccc(-c2cccc(F)c2)cc1 (some centres not stated) | 82.7*! | 61.0*! | 5.7 | · | ·
COc1ccc(C(=O)Nc2ccccc2C(=O)N/N=C/c2cccc3ccccc23)cc1 | · | · | · | 77.8* | 49.8
CCCNC(=O)N1C[C@@H]2[C@H](c3ccccc31)[C@@H](CO)N2C(=O)CN1CCOCC1 | -8.9 | 1.1 | 4.9 | · | ·
C[C@H]1CN([C@@H](C)CO)C(=O)c2cc(NC(=O)CCCN(C)C)ccc2O[C@H]1CN(C)Cc1ccc(-c2ccccc2)cc1 | -0.2 | -17.2 | -6.1 | · | ·
CCCNC(=O)[C@@H]1[C@@H](CO)[C@@H]2Cn3c(cccc3=O)[C@@H]2N1CC1CC1 | 1.7 | -5.0 | -1.7 | · | ·
Cc1cc(C)c2[nH]c(=O)c(CN(Cc3cccs3)C(=S)NCc3ccco3)cc2c1 | 4.0 | -13.4 | · | 63.9* | 39.1
COC(=O)c1c(C)[nH]c(C(=O)/C=C/c2ccccc2F)c1C | -125.2 | -43.7 | 39.5 | 51.2* | 60.5*
SMILES | PAX8 reporter | LGR2 inh | EWS-Fli block | TWEAK-Fn14 inh | TROY signal inh
O=C(C[C@@H]1CC[C@@H]2[C@H](COC[C@@H](O)CN2C(=O)Nc2ccc(C(F)(F)F)cc2)O1)NC1Cc2ccccc2C1 | 87.9* | 11.3 | 31.1 | · | ·
Cc1c(/C=C/C(=O)c2ccccc2)cnn1C | · | · | · | -2.4 | -61.6
COc1cccc(-c2cc(NC=O)c3ncc(-c4cc(OC)c(OC)c(OC)c4)n3c2)c1 | 26.2 | -16.6 | 52.6* | 41.9 | 34.7
C[C@H](CO)N1C[C@H](C)[C@@H](CN(C)CC2CC2)Oc2c(NS(=O)(=O)c3cccs3)cccc2C1=O | 10.6 | · | 3.6 | · | ·
O=C(NCCc1ccccc1)c1ccc2c(c1)OCO2 | 53.9 | 78.8* | 72.9* | 93.5* | 70.1*
CCCC(=O)NC(c1ccc(N(C)C)cc1)c1ccc2cccnc2c1O (configuration not stated) | 94.5* | 21.7 | 36.1 | 2.9 | 5.9
Cc1cnc(NC(=O)C2CC(=O)N(c3ccc4c(c3)OCCO4)C2)s1 (configuration not stated) | -18.8 | 22.6 | -6.1 | 29.7 | -0.3
O=[N+]([O-])c1ccc(NC(=S)NCc2ccncc2)cc1 | -4.9 | 11.9 | -0.7 | -5.0 | 4.2
C[C@@H]1CN([C@H](C)CO)C(=O)Cc2cc(NS(=O)(=O)c3ccc(Cl)cc3)ccc2O[C@@H]1CN(C)Cc1ccc(Oc2ccccc2)cc1 | 5.0 | -2.6 | 9.3 | · | ·
COC(=O)C(=Cc1ccc(OCc2ccc([N+](=O)[O-])cc2)c(OC)c1)C(=O)OC | · | · | · | 90.8* | 57.4*
CCOC(=O)[C@]12CCC=C1N(Cc1ccccc1)C(=O)[C@H](CC(=O)N1CCN(C(=O)c3ccco3)CC1)C2 | 44.8 | -10.3 | -0.5 | 12.3 | -13.1
Cc1noc(C)c1S(=O)(=O)Nc1cccc2c1O[C@H](CN(C)Cc1ccc(C(=O)Nc3ccccc3N)cc1)[C@H](C)CN([C@@H](C)CO)C2=O | · | 6.4 | 38.9 | · | ·
CC(C)NC(=O)N(C)C[C@H]1OCCCC[C@H](C)Oc2ccc(NS(=O)(=O)c3ccc(Cl)cc3)cc2C(=O)N([C@H](C)CO)C[C@H]1C | -16.3 | -18.4 | 4.4 | · | ·
COc1ccc(S(=O)(=O)Nc2ccc3c(c2)C(=O)N([C@H](C)CO)C[C@H](C)[C@H](CN(C)S(=O)(=O)c2ccc(Cl)cc2)OCCCC[C@@H](C)O3)cc1 | 1.3 | -7.9 | -3.4 | · | ·
Cc1noc(C)c1NC(=O)Nc1ccc2c(c1)C(=O)N([C@@H](C)CO)C[C@@H](C)[C@H](CN(C)C(=O)Nc1ccc3c(c1)OCO3)OCCCC[C@H](C)O2 | · | -6.5 | 2.7 | · | ·
Cc1cccn2c(=O)c3cc(C(=O)NCc4ccco4)c(=N)n(CCc4ccccc4)c3nc12 | 1.1 | -22.4 | 26.9 | -75.4 | -12.8
